Screening data (PubChem)
Only some compounds are listed: those with a hit (about 11% of all), similar ones and a draw of the others.
NS1 function inh – qHTS Assay for Inhibitors of Influenza NS1 Protein Function | Potency, µM (doses to about 46.1 µM), for the others: at the highest dose activity, positive = more growth | 0.4% of 270,000 active | AID 2326, 2010; calls by dose curve; also: actives are rising curves; nearly all actives have a fitted effect of over 50% in size
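In this qHTS, NS1 from influenza A is expressed in budding yeast, where it slows growth. Cells are switched from glucose to 2% galactose medium (pH 6.0, -URA), treated with compound, and growth recovery is read at OD600.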
AMA1 RON2 block – qHTS for Inhibitors of AMA1-RON; Towards Development of Antimalarial Drug Lead: Primary Screen; Plasmodium falciparum AMA1 (3D7) - RON2 peptide interaction; AlphaScreen AMA1-biotinylated RON2 peptide binding; Potency, µM (series often up to 58.2 µM), for inactives: top-dose activity change, negative = inhibition, hits mostly inhibitors; 0.2% of 360,000 active;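 also: 0% = vehicle wells and -100% = peptide control; nearly all actives have a fitted effect of over 45% in size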
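AMA1 (3D7) with his tag at 25 nM final met compounds first, then biotinylated RON2 peptide at 25 nM; detection used donor plus acceptor beads, 10 µg/mL apiece, read by AlphaScreen after 30 min at room temperature.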
Sm TGR inh – qHTS Assay for the Inhibitors of Schistosoma Mansoni Peroxiredoxins; purified TGR, DTNB reduction, TNB absorbance 405 nm; Potency, µM (titrated, usually from 114 µM), without a hit: at the top dose activity change, negative = inhibition, hits mostly inhibitors; 3% of 360,000 active; Schistosoma mansoni thioredoxin glutathione reductase (TGR), Q962Y6; also: % is scaled to controls: 0 for no effect and ±100 for the full control effect; nearly all actives have a fitted effect of over 60% in size
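First, TGR (20 nM dispensed) and NADPH were mixed with compound. Second, a 15 min room-temperature incubation followed. Third, further NADPH and then DTNB were added to start the reaction. Finally, TNB absorbance was monitored kinetically.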
Pf growth 96h – Primary qHTS for delayed death inhibitors of the malarial parasite plastid, 96 hour incubation; 6.9% of 320,000 active; AID 504834, 2011; P. falciparum luciferase reporter growth, 96 h; Potency, µM (titrated, usually from 28.7 µM), for the others: top-dose activity change, negative = inhibition, usual class: inhibitors; also: % is scaled to controls: 0 for no effect and ±100 for the full control effect
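Cell-based qHTS: luciferase-tagged P. falciparum in erythrocytes (2% hematocrit, 0.05% parasitemia final) incubated with compounds for 96 hours, 37 C, 5% CO2; luciferase detection reagent then added and luminescence measured.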
Pf growth 48h – Primary qHTS for delayed death inhibitors of the malarial parasite plastid, 48 hour incubation; Potency, µM (doses to about 28.7 µM), for inactives: at the highest dose activity change, negative = inhibition, actives largely listed as inhibitors; 5.9% of 310,000 active; P. falciparum luciferase growth in erythrocytes, 48 h; also: % is scaled to controls: 0 for no effect and ±100 for the full control effect
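In quantitative HTS format, infected erythrocytes bearing luciferase-reporter parasites were treated for a single generation at 37 C. Luminescence after adding detection reagent served as the growth measure.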
* marks the source's active call; other numbers are inactive results; ? = inconclusive; · = no result given; [ ] = another dose, or the depositor's remark. Unless noted, calls follow the shape of the dose curve; as a rule, active = well fitted curve in the direction sought with a large enough effect; inconclusive = small, poorly fitted or top-dose-only effect, or another doubt; inactive = no such curve, though single readings can be large; an effect the other way counts as inactive or inconclusive. Potency is read from the fitted curve at half-maximal effect.

SMILES	NS1 function inh	AMA1 RON2 block	Sm TGR inh	Pf growth 96h	Pf growth 48h
O=C(CC(c1ccccc1)c1ccccc1)Nc1ccncc1	-78%	-14%	0%	10µM*	?
COC(=O)c1cnn2c(C)c(Cc3c(C)cc(C)cc3C)c(C)nc12	·	·	3%	·	·
CCc1ccc(CN(C)C(=O)c2cccc(S(=O)(=O)Nc3ccccc3OC)c2)cc1	·	-2%	3%	?	10µM*
CCCCCc1nc2ccccc2c(=O)n1-c1ccc(Cl)cc1[N+](=O)[O-]	2%	-8%	0%	13µM*	4.7µM*
Cc1ccc(S(=O)(=O)N2CCC(C(=O)NCCCN3CCCC3=O)CC2)cc1	·	20%	·	·	·
CCOc1cc(/C=C2/C(=N)N3C(=NC2=O)SN=C3S(=O)(=O)C(C)C)ccc1OC(=O)c1ccco1	-5%	-3%	-24%	8.3µM*	-8%
C=CCNCCCCOc1ccc(Br)cc1C	-6%	22%	-19%	9.3µM*	-21%
O=C(NCC(=O)N(c1cccnc1)C(C(=O)NC1CCCCC1)c1ccccc1F)c1ccco1 (stereo unspecified)	10%	-9%	6%	-21%	-7%
COC(=O)C1CCN(C2=C(NS(=O)(=O)c3ccc(Cl)cc3)C(=O)c3ccccc3C2=O)CC1	2%	20µM*	?	?	?
COc1cc(NC(=O)c2cccs2)cc(OC)c1	-46%	3%	-1%	10µM*	75%
CCOc1ccc(C(=O)C(CN2CCOCC2)c2ccccc2)cc1 (stereo unspecified)	-63%	-15%	-5%	?	?
COc1ccc(NC(=O)c2cc3ccccc3cc2O)cc1	0%	31%	-13%	8.3µM*	?
C=CCOC(Cn1ccnc1)c1ccc(Cl)cc1Cl (stereo unspecified)	·	-4%	-2%	3.4µM*	4.1µM*
O=C1C(C=NCCCN2CCCC2=O)=C(O)c2ccccc21	-2%	0%	7%	13µM*	143%
Cc1ccc(-c2nnc(SCC(=O)NC(C)(C)C)nc2-c2ccc(C)cc2)cc1	·	·	4%	·	·
O=C(NCc1cccnc1)c1cnn2ccccc12	-6%	9%	4%	163%	·
O=C(CSc1cn(CC(=O)N2CCCC2)c2ccccc12)Nc1cc(C(F)(F)F)ccc1Cl	·	·	-4%	·	·
O=C(/C=C/c1ccccc1)NC1CCSC1=O (stereo unspecified)	-1%	-16%	12%	10µM*	35%
CS(=O)(=O)c1nc(S(=O)(=O)c2ccc(Cl)cc2)c(N2CCN(CCO)CC2)s1	1%	-10%	-17%	?	-10%
COc1ccccc1OCC(=O)NCC(c1ccc(Cl)cc1)N1CCOCC1 (stereo unspecified)	·	·	1%	·	·
COc1ccc(-c2csc(NNC3=NCCCCC3)n2)cc1	·	1%	-15%	0%	12µM*
CN(c1ccc(C(=O)N2CCN(c3ccccc3F)CC2)cc1)S(=O)(=O)c1ccccc1	-23%	-9%	0%	-3%	34%
CCOc1ccc(NC(=O)c2ccc(CN3CCc4ccccc4C3)cc2)cc1	14%	-6%	0%	5.2µM*	-10%
CSc1ccccc1NC(=O)COc1ccc(S(=O)(=O)N2CCCC2)cc1	-6%	-1%	12%	?	13µM*
CCOC(=O)C1CCCN(C2CC(=O)N(c3ccc(C)cc3)C2=O)C1 (stereo unspecified)	-52%	5%	?	6%	·
Cc1ccc(NC(=O)C2CCN(C(=O)c3cnn(-c4ccccc4)c3-n3cccc3)CC2)cc1	·	·	-2%	·	·
CCOC(=O)N1CCN(C2=C(NS(=O)(=O)c3ccc(C)cc3)C(=O)c3ccccc3C2=O)CC1	18%	?	?	3.3µM*	8.3µM*
COc1ccc(NC(=O)CSc2ccc3nnc(CCNC(=O)c4ccccc4)n3n2)cc1	-5%	-10%	3%	?	-14%
COc1cccc(COC(=O)C2CCN(S(=O)(=O)c3ccc(C)cc3)CC2)c1OC	·	-2%	3%	0%	?
